Source: PubChem BioAssay AID1159580 (chemical genetic matrix, 2015)
Several values for one entry are separate records, joined by “and”; a condition that tells them apart may be missing. Equal values may be shown once. Out of some 5,500 compounds screened, about 2,000 (36%) were called active. Not shown: some 18% with an inconclusive outcome. Rule as the data show it: active = normalized growth mostly below about 0.91 (no sharp cut-off); inconclusive = no clear call, values can overlap the other calls; inactive = mostly above about 0.92. Some of the results follow.

Assay: chemical genetic growth profiling, strain panel (AID 1159580);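 also: tested at 20 µM; growth read once vehicle control cultures reached saturation at 30 °C; 1 = growth at the plate median or of vehicle wells; lower values mean less growth of the strain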
Settings: S. cerevisiae deletion strains, growth OD

Measured: normalized growth

CCCC(=O)Nc1ncnc2c1ncn2C1O[C@@H]2COP(=O)(O)O[C@H]2[C@H]1OC(=O)CCC (stereo not given in full)
inactive: locus YAL013W, strain DEP1, active compounds read low 1 | locus YAL021C, strain ccr4, active compounds read low 0.981 | locus YAL026C, strain drs2, active compounds read low 0.986 | locus YAL030W, strain snc1, active compounds read low 0.994 | locus YBL061C, strain skt5, active compounds read low 0.97 | locus YBR009C, strain hhf1, active compounds read low 0.962 | locus YBR021W, strain FUR4, active compounds read low 0.999 | locus YBR023C, strain chs3, active compounds read low 0.974 | locus YBR171W, strain sec66, active compounds read low 0.971 | locus YBR229C, strain ROT2, active compounds read low 1.01 | locus YBR231C, strain swc5, active compounds read low 0.995 | locus YBR279W, strain paf1, active compounds read low 0.981 | locus YCL011C, strain gbp2, active compounds read low 0.958 | locus YCL016C, strain dcc1, active compounds read low 0.952 | locus YCL029C, strain bik1, active compounds read low 1.02 | locus YCL061C, strain MRC1, active compounds read low 0.977 | locus YCL069W, strain vba3, active compounds read low 0.974 | locus YCR088W, strain abp1, active compounds read low 0.984 | locus YDL005C, strain med2, active compounds read low 0.982 | locus YDL035C, strain GPR1, active compounds read low 1.02 | locus YDL040C, strain nat1, active compounds read low 0.987 | locus YDL074C, strain BRE1, active compounds read low 1 | locus YDL101C, strain DUN1, active compounds read low 1.01 | locus YDL134C, strain PPH21, active compounds read low 1.01 | locus YDL185W, strain tfp1, active compounds read low 1.02 | locus YDL192W, strain arf1, active compounds read low 1.01 | locus YDR001C, strain nth1, active compounds read low 0.986 | locus YDR069C, strain doa4, active compounds read low 0.999 | locus YDR101C, strain arx1, active compounds read low 1.02 | locus YDR137W, strain rgp1, active compounds read low 0.973 | locus YDR150W, strain NUM1, active compounds read low 1 | locus YDR159W, strain sac3, active compounds read low 1.01 | locus YDR162C, strain NBP2, active compounds read low 1.01 | locus YDR195W, strain ref2 1 | locus YDR297W, strain sur2, active compounds read low 0.985 | locus YDR318W, strain mcm21, active compounds read low 1.02 | locus YDR334W, strain swr1, active compounds read low 0.975 | locus YDR335W, strain msn5, active compounds read low 0.988 | locus YDR388W, active compounds read low 1.02 | locus YDR392W, strain spt3, active compounds read low 0.869 | locus YDR502C, strain sam2, active compounds read low 1.01 | locus YEL003W, strain gim4, active compounds read low 0.995 | locus YEL037C, strain rad23, active compounds read low 0.984 | locus YEL061C, strain CIN8 (second series), active compounds read low 0.985 | locus YEL061C, strain CIN8, active compounds read low 1.01 | locus YER015W, strain faa2, active compounds read low 0.98 | locus YER016W, strain bim1, active compounds read low 0.975 | locus YER110C, active compounds read low 1.03 | locus YER111C, strain swi4, active compounds read low 0.973 | locus YER155C, strain BEM2 (second series), active compounds read low 1.01 | locus YER155C, strain BEM2, active compounds read low 0.996 | locus YER167W, strain BCK2, active compounds read low 1.01 | locus YFR010W, strain ubp6, active compounds read low 0.988 | locus YGL078C, strain dbp3, active compounds read low 1.02 | locus YGL086W, strain mad1, active compounds read low 1 | locus YGL167C, strain pmr1, active compounds read low 0.981 | locus YGL173C, strain kem1, active compounds read low 0.979 | locus YGL227W, strain vid30, active compounds read low 0.978 | locus YGL240W, strain doc1, active compounds read low 1.02 | locus YGL248W, strain PDE1, active compounds read low 1.01 | locus YGL253W, strain hxk2, active compounds read low 0.996 | locus YGR135W, strain pre9, active compounds read low 1.03 | locus YGR229C, strain SMI1, active compounds read low 1.01 | locus YGR252W, strain gcn5, active compounds read low 1.04 | locus YHR013C, strain ard1, active compounds read low 0.973 | locus YHR027C, strain rpn1, active compounds read low 0.979 | locus YHR030C, strain SLT2, active compounds read low 1 and 1.02 | locus YHR079C, strain IRE1 (second series), active compounds read low 1.02 | locus YHR079C, strain IRE1, active compounds read low 1.03 | locus YHR094C, strain hxt1, active compounds read low 1.02 | locus YHR129C, strain ARP1, active compounds read low 1 | locus YHR142W, strain chs7, active compounds read low 0.944 | locus YHR200W, strain rpn10, active compounds read low 1.02 | locus YIL066C, strain RNR3, active compounds read low 1.02 | locus YIL073C, strain SPO22, active compounds read low 1.06 | locus YIL125W, strain kgd1, active compounds read low 1.02 | locus YIR030C, strain dcg1, active compounds read low 1.02 | locus YJL092W, strain hpr5, active compounds read low 0.985 | locus YJL095W, strain BCK1 (second series), active compounds read low 0.979 | locus YJL095W, strain BCK1, active compounds read low 1 and 1.03 | locus YJL115W, strain asf1, active compounds read low 0.985 | locus YJL129C, strain trk1, active compounds read low 0.949 | locus YJL134W, strain LCB3, active compounds read low 1.01 | locus YJL154C, strain vps35, active compounds read low 0.97 | locus YJL164C, strain tpk1, active compounds read low 0.968 | locus YJL166W, strain qcr8, active compounds read low 1.01 | locus YJL168C, strain set2, active compounds read low 1.03 | locus YJL187C, strain SWE1 (second series), active compounds read low 1 | locus YJL187C, strain SWE1, active compounds read low 0.992 | locus YJR043C, strain POL32, active compounds read low 1.01
